Measured values: ChEMBL document CHEMBL3988442, “University of Dundee, Small-Polar-MMV Screening Library” (2021)
Where “and” joins values, the source holds several entries; their conditions need not be identical. Identical values can stand only once. Screen size: about 38,000 compounds; about 1,200 (3.2%) showed an effect of 50% or more. The median lay at about -58%. This excerpt belongs to a sample that is enriched for strong results.

Tested on: Plasmodium falciparum
Experiment: Calibr Malaria Delayed Death Assay SOP
Assay type: functional, organism-based
Set-up: scale not given: in the data most compounds retested in dose-response had high values
Settings: concentration 4.99e-06 (unit not given; other assays of the set use mol/L)

SMILES | Percent Effect [%] | Percent Effect (4.99 µM)
CC(c1ccc(-n2cncn2)cc1)N(C)Cc1ccccn1 (centres undefined) | -93.37 | –
CN(CCOCC(F)(F)F)CC1CCN(CCO)CC1 | 17.18 | –
FC1(F)CCN(c2ccccc2)CC12CCN(c1ncccn1)C2 (centres undefined) | -152.8 | –
Oc1ccc(Cl)cc1CNCc1ccccc1C(F)(F)F | 63.6 | –
COCCC1CCCCN1C(=O)c1coc(COc2ccccc2F)n1 (centres undefined) | – | -24.51% and -14.95%
COCc1n[nH]/c(=N/C(=O)COc2cnc(C)cc2O)s1 | -11.35 | –
CN(Cc1cccnc1)[C@@H]1CN(c2ccccn2)[C@@H]2CCCO[C@H]12 | -39.6 | –
CCn1nc2c(cc1=O)CN(Cc1nc(CCOC)no1)CC2 | -158.3 | –
Fc1cnc(N2CCCC3(CCN(Cc4ccco4)C3)C2)nc1.O=C(O)C(F)(F)F.O=C(O)C(F)(F)F (centres undefined) | 77 | –
Cc1cnn(C2CN(CC(O)c3ccccc3)C2)c1 (centres undefined) | 40.53 | –
Cc1c(C)n(CC(O)CN2CCOCC2)c2c(Cl)cccc12.Cl (centres undefined) | -18.53 | –
COc1c(CNCCc2c[nH]c3cc(F)ccc23)c(C)nn1C | 49.69 | –
Cc1ccc(N2CCc3ncnc(N(C)C)c3CC2)nn1 | -119.5 | –
O=C(CO)N1CCC(F)(F)C2(CCN(c3ccccc3)C2)C1.O=C(O)C(F)(F)F (centres undefined) | -34.49 | –
CCCn1cc(CNCC(c2ccc(C)s2)N2CCOCC2)cn1 (centres undefined) | 54.23 | –
CCc1nc(C2CCCN2C(=O)CCCn2cccn2)no1 (centres undefined) | -167.4875 | –
CC(C)c1ccc(CN2C(=O)C3(CCNCC3)Nc3ccccc32)cc1 | 81.43 | –
CO[C@H]1CN(C(=O)c2ccnnc2)[C@@H]2COC[C@H]12 | -17.32 | –
Cn1cc(CN2C[C@H]3CCC[C@@H](CNc4ncccn4)[C@H]3C2)cn1.O=C(O)C(F)(F)F | -87.54 | –
Cc1cc(N2CCCC3(CN(C)C(=O)O3)C2)c2cc3c(cc2n1)OCO3 (centres undefined) | -65 | –
CN(C)c1nc2c(c(NCc3cc(O)ncn3)n1)CCCC2 | 89.31 | –
Cc1nnc2n1CCN(CCCS(=O)(=O)c1ccccc1)C2 | -71.81 | –

SMILES | Percent Effect [%] | Percent Effect (4.99 µM)
CN1CCN(C[C@H]2CC[C@@H](Cc3ccc(CN4CCCC4)cc3)O2)CC1 | 35.77 | –
COc1ncc(C2(O)CCN(Cc3cccc(F)c3F)CC2)c(OC)n1.Cl | -65.3 | –
CC(NC1(CNC(=O)OC(C)(C)C)CCOCC1)c1ccccc1 (centres undefined) | -63.28 | –
O=C(Nc1cnc(Oc2ccccc2)nc1)C1CC1 | -34.92 | –
c1cc2occc2c(N2CCCC(c3nncn3C3CC3)C2)n1 (centres undefined) | -31.64 | –
OC1(CN2CCCC2)CCCN(Cc2c[nH]c(CC3CCCC3)n2)C1 (centres undefined) | 36.89 | –
CN(C)c1ccc(C(=O)NCC2(c3ccccc3)CCOCC2)cc1 | -48.74 | –
COCCN(C)[C@@H]1c2ccccc2C2(CCNCC2)[C@H]1O | -111.9 | –
CCn1c(C)nnc1Sc1nn2cc(C)nc2s1 | -124.9 | –
CNC(=O)Cn1c(CO)cnc1SCc1ccccc1Cl | -84 | –
Cc1nc(C(=O)N2CC[C@@]3(C[C@H](NS(C)(=O)=O)CCO3)C2)cs1 | -13.09 | –
Cl.Clc1ccc(-c2ccc(C3CNCCO3)nc2)cc1 (centres undefined) | 85.23 | –
CNC(=O)CCN(C)CC1(c2ccc(Br)cc2)CC1 | 86.7 | –
Cc1cnn(CCCNCc2csc(COc3ccccc3)n2)c1 | 70.2 | –
Cc1cc(=O)n2nc(Oc3cccc(I)c3)sc2n1 | 55.78 | –
NC(=O)CCNC(=O)C1(N2CCCCC2)Cc2ccccc2C1 | -32.27 | –
CN(Cc1ccccc1)c1ncccc1CNC1CCCC1 | 65.38 | –
Cc1cccc(CN2CC[C@@H]3[C@@H](CO[C@H]3CNc3ncccn3)C2)n1.O=C(O)C(F)(F)F.O=C(O)C(F)(F)F.O=C(O)C(F)(F)F | -54.04 | –
Cn1cc(C2CCCN2CCc2nc3ccccc3c(=O)[nH]2)cn1 (centres undefined) | -41.09 | –
CN(Cc1ccco1)[C@@H]1CN(Cc2nccs2)C[C@@H]2CCCO[C@@H]21.O=C(O)C(F)(F)F.O=C(O)C(F)(F)F | 29.14 | –
CCc1cnc(N)nc1NCCCn1nc(C)nc1C | -48.25 | –
Cc1ccc(C(CNCC2CC2)N2CCOCC2)s1 (centres undefined) | 23.83 | –

SMILES | Percent Effect [%] | Percent Effect (4.99 µM)
COc1ccc(NC(=O)c2cnc(N3CCN(C)CC3)nc2C)cc1 | -110.8 | –
Cc1ncncc1C(=O)N1CCCC(c2[nH]ncc2S(C)(=O)=O)C1 (centres undefined) | -131.2 | –
COc1ccc(NC(=O)c2nc(C)sc2C)cn1 | -37.98 | –
COC(=O)c1ccc(N2CCN(CC(=O)NC(N)=O)C(C)C2)cc1 (centres undefined) | -25.15 | –
COCCC1(CNC(=O)Nc2ccc(-n3nccn3)cc2)CCC1 | -17.2 | –
CCN1CCCC(O)(CNCc2ccccc2F)C1 (centres undefined) | 38.87 | –
Cc1cccnc1CN(C)c1ncnc2[nH]ccc12 | -141.2 | –
CC(C#N)CN(C)C(=O)CCNC(=O)OCC(F)(F)F (centres undefined) | -88.17 | –
CCC(=O)NCC(=O)NCc1cc(Br)ccc1OC(F)F | 4.46 | –
CN(C(=O)Nc1cccnc1)C1CCN(c2ccc(Cl)cc2)CC1 | 4.443 | –
CC(C#N)CSc1ccccc1NCC(=O)NC(C1CC1)C1CC1 (centres undefined) | 54.59 | –
CC(c1ccc(F)cc1F)N1CCN(CCC(=O)NC(N)=O)CC1 (centres undefined) | 63.51 | –
CN1CCN(c2ccc(F)cc2C(N)=O)CC1 | -109.6 | –
CCNC(=O)CN1CCC(OCC2CCCO2)CC1 (centres undefined) | -42.16 | –
CC(c1ccc(Cl)cc1)N1CCN(CCS(C)(=O)=O)CC1 (centres undefined) | -44.52 | –
CCC(=O)NCC(=O)N(C)C(c1ccc(Cl)cc1)c1cccnc1 (centres undefined) | -30.63 | –
COc1cccc(OCC2CCCN(Cc3ccncc3)C2)c1 (centres undefined) | -55.12 | –
CCc1cnc(C)nc1NCCN1CCCCCC1 | 42.39 | –
CCc1cnc(N2C[C@@H]3[C@@H](C(=O)N(C)C)CCS(=O)(=O)[C@@H]3C2)nc1 | -56.54 | –
COCC1CC2(CCN(C(=O)c3ccco3)CC2)CN1C(C)C.O=C(O)C(F)(F)F (centres undefined) | 24.38 | –
